Source: PubChem BioAssay AID1159580 (chemical genetic matrix, 2015)
Out of some 5,500 compounds screened, about 2,000 (36%) were called active. Another 18% or so got no clear call; they are omitted. No stated cut-off is given here; in the data, active means normalized growth mostly below about 0.91 (no sharp cut-off); inconclusive means no clear call, values can overlap the other calls; inactive means mostly above about 0.92. The list shows a part of the results.

Test: chemical genetic growth profiling, strain panel (AID 1159580);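 further: tested at 20 µM; growth read once vehicle control cultures reached saturation at 30 °C; 1 = growth at the plate median or of vehicle wells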
Conditions: growth OD

Measured: normalized growth

Nc1cc(-c2ccncc2)c[nH]c1=O
inactive: S. cerevisiae deletion strains, locus YJR043C, strain POL32, stronger effect = lower value 0.89 | S. cerevisiae deletion strains, locus YJR066W, strain TOR1, stronger effect = lower value 0.973 | S. cerevisiae deletion strains, locus YJR075W, strain HOC1, stronger effect = lower value 0.942 | S. cerevisiae deletion strains, locus YKL009W, strain mrt4, stronger effect = lower value 0.977 | S. cerevisiae deletion strains, locus YKL068W, stronger effect = lower value 0.977 | S. cerevisiae deletion strains, locus YKL085W, strain MDH1 (second series), stronger effect = lower value 0.989 | S. cerevisiae deletion strains, locus YKL085W, strain MDH1, stronger effect = lower value 0.989 | S. cerevisiae deletion strains, locus YKL190W, strain CNB1, stronger effect = lower value 0.974 | S. cerevisiae deletion strains, locus YKR026C, strain gcn3, stronger effect = lower value 0.947 | S. cerevisiae deletion strains, locus YKR091W, strain srl3, stronger effect = lower value 0.976 | S. cerevisiae deletion strains, locus YLL041C, strain sdh2, stronger effect = lower value 0.933 | S. cerevisiae deletion strains, locus YLR039C, strain RIC1, stronger effect = lower value 0.981 | S. cerevisiae deletion strains, locus YLR058C, strain SHM2, stronger effect = lower value 0.975 | S. cerevisiae deletion strains, locus YLR102C, strain apc9, stronger effect = lower value 0.983 | S. cerevisiae deletion strains, locus YLR113W, strain HOG1, stronger effect = lower value 1.02 | S. cerevisiae deletion strains, locus YLR262C, strain YPT6 (second series), stronger effect = lower value 1.01 | S. cerevisiae deletion strains, locus YLR262C, strain YPT6, stronger effect = lower value 0.978 | S. cerevisiae deletion strains, locus YLR268W, strain sec22, stronger effect = lower value 0.908 | S. cerevisiae deletion strains, locus YLR342W, strain FKS1 (second series), stronger effect = lower value 0.87 | S. cerevisiae deletion strains, locus YLR342W, strain FKS1, stronger effect = lower value 0.952 | S. cerevisiae deletion strains, locus YLR357W, strain rsc2, stronger effect = lower value 0.972 | S. cerevisiae deletion strains, locus YLR384C, strain iki3, stronger effect = lower value 0.966 | S. cerevisiae deletion strains, locus YLR418C, strain cdc73, stronger effect = lower value 0.882 | S. cerevisiae deletion strains, locus YML032C, strain rad52, stronger effect = lower value 0.986 | S. cerevisiae deletion strains, locus YML120C, strain ndi1, stronger effect = lower value 0.979 | S. cerevisiae deletion strains, locus YML124C, strain tub3, stronger effect = lower value 0.971 | S. cerevisiae deletion strains, locus YMR078C, strain ctf18, stronger effect = lower value 0.949 | S. cerevisiae deletion strains, locus YMR125W, strain sto1, stronger effect = lower value 0.955 | S. cerevisiae deletion strains, locus YMR129W, stronger effect = lower value 0.955 | S. cerevisiae deletion strains, locus YMR231W, strain pep5, stronger effect = lower value 0.965 | S. cerevisiae deletion strains, locus YMR263W, strain SAP30, stronger effect = lower value 0.977 | S. cerevisiae deletion strains, locus YMR307W, strain GAS1, stronger effect = lower value 0.937 | S. cerevisiae deletion strains, locus YNL067W, strain RPL9B, stronger effect = lower value 0.888 | S. cerevisiae deletion strains, locus YNL183C, strain NPR1, stronger effect = lower value 0.977 | S. cerevisiae deletion strains, locus YNL250W, strain rad50, stronger effect = lower value 0.963 | S. cerevisiae deletion strains, locus YNL271C, strain bni1, stronger effect = lower value 0.989 | S. cerevisiae deletion strains, locus YNL298W, strain CLA4, stronger effect = lower value 0.988 | S. cerevisiae deletion strains, locus YNL322C, strain KRE1 (second series), stronger effect = lower value 0.907 | S. cerevisiae deletion strains, locus YNR052C, strain pop2, stronger effect = lower value 0.994 | S. cerevisiae deletion strains, locus YOL006C, strain TOP1, stronger effect = lower value 0.573 | S. cerevisiae deletion strains, locus YOL012C, strain htz1 0.865 | S. cerevisiae deletion strains, locus YOL147C, strain pex11, stronger effect = lower value 0.979 | S. cerevisiae deletion strains, locus YOR001W, strain rrp6, stronger effect = lower value 0.967 | S. cerevisiae deletion strains, locus YOR069W, strain VPS5, stronger effect = lower value 0.967 | S. cerevisiae deletion strains, locus YOR080W, strain dia2, stronger effect = lower value 0.965 | S. cerevisiae deletion strains, locus YOR144C, strain elg1, stronger effect = lower value 0.986 | S. cerevisiae deletion strains, locus YOR184W, strain ser1, stronger effect = lower value 0.893 | S. cerevisiae deletion strains, locus YOR231W, strain MKK1, stronger effect = lower value 1.01 | S. cerevisiae deletion strains, locus YOR290C, strain snf2, stronger effect = lower value 0.91 | S. cerevisiae deletion strains, locus YOR316C, strain cot1, stronger effect = lower value 0.98 | S. cerevisiae deletion strains, locus YPL078C, strain atp4, stronger effect = lower value 0.973 | S. cerevisiae deletion strains, locus YPL241C, strain CIN2, stronger effect = lower value 0.993 | S. cerevisiae deletion strains, locus YPL256C, strain CLN2, stronger effect = lower value 1.08 | S. cerevisiae deletion strains, locus YPR119W, strain clb2, stronger effect = lower value 0.987 | S. cerevisiae deletion strains, locus YPR141C, strain kar3, stronger effect = lower value 0.972 | S. cerevisiae deletion strains, locus YPR167C, strain met16, stronger effect = lower value 0.928 | S. cerevisiae strains, strain wild type, stronger effect = lower value 0.958
active: S. cerevisiae deletion strains, locus YKL160W, strain elf1, stronger effect = lower value 0.689 | S. cerevisiae deletion strains, locus YKR001C, strain vps1, stronger effect = lower value 0.765 | S. cerevisiae deletion strains, locus YLL001W, strain dnm1, stronger effect = lower value 0.687 | S. cerevisiae deletion strains, locus YLL026W, stronger effect = lower value 0.826 | S. cerevisiae deletion strains, locus YLR027C, strain aat2, stronger effect = lower value 0.831 | S. cerevisiae deletion strains, locus YLR221C, strain rsa3, stronger effect = lower value 0.778 | S. cerevisiae deletion strains, locus YLR258W, strain gsy2, stronger effect = lower value 0.673 | S. cerevisiae deletion strains, locus YLR320W, strain mms22, stronger effect = lower value 0.273 | S. cerevisiae deletion strains, locus YLR330W, strain CHS5, stronger effect = lower value 0.878 | S. cerevisiae deletion strains, locus YLR370C, strain arc18, stronger effect = lower value 0.514 | S. cerevisiae deletion strains, locus YML016C, strain PPZ1, stronger effect = lower value 0.899 | S. cerevisiae deletion strains, locus YMR058W, strain fet3, stronger effect = lower value 0.871 | S. cerevisiae deletion strains, locus YMR205C, strain PFK2, stronger effect = lower value 0.559 | S. cerevisiae deletion strains, locus YMR223W, strain ubp8, stronger effect = lower value 0.848 | S. cerevisiae deletion strains, locus YNL071W, strain lat1, stronger effect = lower value 0.39 | S. cerevisiae deletion strains, locus YNL209W, strain ssb2, stronger effect = lower value 0.914 | S. cerevisiae deletion strains, locus YNL233W, strain BNI4, stronger effect = lower value 0.82 | S. cerevisiae deletion strains, locus YNL248C, strain rpa49, stronger effect = lower value 0.517 | S. cerevisiae deletion strains, locus YNL307C, strain MCK1, stronger effect = lower value 0.163 | S. cerevisiae deletion strains, locus YNR049C, strain mso1, stronger effect = lower value 0.889 | S. cerevisiae deletion strains, locus YOR061W, strain CKA2, stronger effect = lower value 0.887 | S. cerevisiae deletion strains, locus YOR070C, strain gyp1, stronger effect = lower value 0.814 | S. cerevisiae deletion strains, locus YOR083W, strain WHI5, stronger effect = lower value 0.858 | S. cerevisiae deletion strains, locus YOR106W, strain vam3, stronger effect = lower value 0.587 | S. cerevisiae deletion strains, locus YOR136W, strain idh2, stronger effect = lower value 0.899 | S. cerevisiae deletion strains, locus YOR265W, strain rbl2, stronger effect = lower value 0.768 | S. cerevisiae deletion strains, locus YOR270C, strain vph1, stronger effect = lower value 0.451 | S. cerevisiae deletion strains, locus YPL051W, strain arl3, stronger effect = lower value 0.792 | S. cerevisiae deletion strains, locus YPL106C, strain sse1, stronger effect = lower value 0.555 | S. cerevisiae deletion strains, locus YPL240C, strain hsp82, stronger effect = lower value 0.839 | S. cerevisiae deletion strains, locus YPR163C, strain tif3, stronger effect = lower value 0.603 | S. cerevisiae deletion strains, strain wtn01, stronger effect = lower value 0.848
